Screening results deposited in PubChem BioAssay by National Center for Advancing Translational Sciences (NCATS).
Compounds with a hit are over-represented: about 15% of the library has one in this group of screens.
HCMV inh – qHTS Assay for inhibitors of the human cytomegalovirus (HCMV). hit rate 4.5% among 410,000. AID 1259415, 2018. HFF cells, HCMV-luciferase reporter, 72 h; stronger effect = lower value. activity change, negative = inhibition, % at 57.5 µM; in the data active means activity change below about -60%; inconclusive means no clear call, values can overlap the other calls; inactive means above about -39%; further: on the % scale 0 is the no-effect control and ±100 the full control effect
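Steps: HFFs plated, 16 h 37C; compounds added; HCMV-luciferase added to MOI 1 PFU/cell; 72 h 37C; OneGlo reagent, 5 min room temperature; luminescence read, normalized to controls.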
Pf growth 48h – Primary qHTS for delayed death inhibitors of the malarial parasite plastid, 48 hour incubation; hit rate 5.9% among 310,000; AID 504832, 2011; Potency, µM (doses to about 28.7 µM), for inactives: at the top dose activity change, negative = inhibition, most hits filed as inhibitors; P. falciparum luciferase growth in erythrocytes, 48 h; further: potency means the concentration at half of the fitted maximal effect; on the % scale 0 is the no-effect control and ±100 the full control effect
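Luminescence readout; reporter = integrated firefly luciferase in P. falciparum. RBC culture at 2% hematocrit, 0.1% parasitemia final, 37 C/5% CO2; decreased signal taken as growth inhibition.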
Sm TGR inh – qHTS Assay for the Inhibitors of Schistosoma Mansoni Peroxiredoxins; Schistosoma mansoni thioredoxin glutathione reductase (TGR), Q962Y6; purified TGR, DTNB reduction, TNB absorbance 405 nm; Potency, µM (titrated, usually from 114 µM), without a hit: at the highest dose activity change, negative = inhibition, actives largely listed as inhibitors; hit rate 3% among 360,000; AID 485364, 2010; further: potency means the concentration at half of the fitted maximal effect; on the % scale 0 is the no-effect control and ±100 the full control effect; nearly all actives have a fitted effect of over 60% in size
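First, TGR (20 nM dispensed) and NADPH were mixed with compound. Second, a 15 min room-temperature incubation followed. Third, further NADPH and then DTNB were added to start the reaction. Finally, TNB absorbance was monitored kinetically.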
SARS PLP yeast – qHTS of Yeast-based Assay for SARS-CoV PLP | AID 485353, 2010 | Potency, µM (doses to about 32.9 µM), without a hit: at the top dose activity, positive = growth rescue, hits mostly activators | S. cerevisiae expressing SARS-CoV PLpro, growth rescue | hit rate 0.19% among 330,000; calls by dose curve; further: potency means the concentration at half of the fitted maximal effect; 0% is about no effect; nearly all actives have a fitted effect of over 55% in size
Pf growth 96h – Primary qHTS for delayed death inhibitors of the malarial parasite plastid, 96 hour incubation | P. falciparum luciferase reporter growth, 96 h | Potency, µM (series often up to 28.7 µM), for inactives: at the highest dose activity change, negative = inhibition, hits mostly inhibitors | hit rate 6.9% among 320,000; further: potency means the concentration at half of the fitted maximal effect; on the % scale 0 is the no-effect control and ±100 the full control effect
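Two parasite generations (96 h, 37 C, 5% CO2) of compound exposure in infected erythrocytes (0.05% parasitemia, 2% hematocrit). Luciferase-reporter P. falciparum; decreased luminescence indicates inhibited growth, aimed at apicoplast-acting delayed death.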
HCV inhibitor – qHTS Assay for Inhibitors of Hepatitis C Virus (HCV); Huh7.5.1 HCVcc-Cre infection, luciferase reporter, 44 h; Potency, µM (highest dose often 41.8 µM), for the others: at the top dose activity change, negative = inhibition, usual class: inhibitors; hit rate 3.4% among 340,000; AID 651820, 2012; further: potency means the concentration at half of the fitted maximal effect; on the % scale 0 is the no-effect control and ±100 the full control effect
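Luciferase read-out (15 sec integration) after a 15 min room-temperature substrate step quantifies HCVcc-Cre infection. Cells, 1,000 per well, had compound added 4 h post-plating, then virus at ~0.5 moi, and were cultured 44 h.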
Numbers without * were called inactive; ? = inconclusive; . = no result given; [ ] = another dose, or the depositor's remark. Unless noted, the call rests on the fitted dose curve; in most records, active means well fitted curve in the direction sought with a large enough effect; inconclusive means small, poorly fitted or top-dose-only effect, or another doubt; inactive means no such curve, though single readings can be large; an effect the other way counts as inactive or inconclusive.

SMILES	HCMV inh	Pf growth 48h	Sm TGR inh	SARS PLP yeast	Pf growth 96h	HCV inhibitor
Cc1ccsc1CNCC(O)c1ccccc1 (configuration not stated)	46	12µM*	11%	4%	-26%	20%
O=C(Cc1sc(-c2ccccc2Cl)nc1-c1ccccc1)Nc1ccc(F)cc1	-60*	?	-4%	9%	.	7.9µM*
COc1ccc(S(=O)(=O)N2CCCCCC2)cc1C(=O)OCc1c(C)noc1C	68	?	1%	9%	?	-19%
CN(c1ccccc1)S(=O)(=O)c1cccc(NC(=O)c2ccc(=O)[nH]c2)c1	-26	?	-2%	-7%	?	-12%
CC1CCN(c2oc(Cc3cccc4ccccc34)nc2C#N)CC1	-17	.	2%	-2%	?	?
O=C(N1CCOCC1)N1CCN(CC(O)COc2ccc3ccccc3c2)CC1 (configuration not stated)	41	3%	0%	2%	-8%	-5%
COc1ccc(C(CNC(=O)c2oc3cc(Br)ccc3c2C)N2CCCCC2)cc1 (configuration not stated)	0	?	9%	0%	22%	14%
COC(=O)C1=C(c2ccc(C(C)=O)cc2)C[C@@H]2CC[C@H]1N2C(=O)NCC1CC1	.	22%	22µM*	2%	7%	-10%
O=C(CCN1CCOCC1)Nc1ccc(Br)cc1C(=O)c1ccccc1	-8	36%	25µM*	-1%	-27%	-8%
CC(NC(=O)c1cc2c(s1)CS(=O)(=O)C2)c1ccccc1 (configuration not stated)	16	11%	0%	-5%	52%	5%
Cc1ccc(-c2nnn(CC(=O)N(Cc3cccs3)C(C(=O)NC3CCCC3)c3ccncc3)n2)cc1 (configuration not stated)	?	5.9µM*	-33%	22%	?	?
CS(=O)(=O)N1CCC(C(=O)NCc2ccc(Cl)cc2)CC1	-20	2.3µM*	1%	2%	39%	15%
CC1=C(C(=O)Nc2ccc(CC(=O)NCc3ccccc3C)cc2)SCCO1	-3	46%	3%	-2%	?	-13%
O=C(NCCc1ccccc1)C(=O)c1c(-c2ccccc2)cc2ccccn12	-33	-18%	-16%	13%	?	5%
Cc1cc(C)nc(OC(=O)c2ccc(Cl)cc2Cl)n1	-102*	9%	22µM*	0%	48%	.
Cc1ccc(-n2c(C)cc3c2CCCC3=O)cc1	7	10µM*	-15%	-4%	-1%	3%
O=C(/C=C/c1ccc([N+](=O)[O-])cc1)Nc1cccc(C(=O)Nc2ccccc2C(=O)O)c1	63	-28%	7%	5%	59%	-10%
CNC(=O)N(O)C1N(/N=C/c2cc(Br)ccc2O)C(=S)SC1(C)C (configuration not stated)	-15	0%[0.00184 µM]	0%	-1%	4%	11µM*
COc1ccc(C(C)=O)cc1COC(=O)c1cccnc1Cl	-9	20%	13µM*	1%	38%	11µM*
Cc1ccccc1S(=O)(=O)N1[C@@H](c2ccc(Cl)cc2)C(C(=O)O)=CC[C@H]1c1ccc(Cl)cc1	-27	.	.	?	.	?
COCCNC(=O)C(=O)NCC(c1ccc2c(c1)OCO2)N1CCN(c2ccc(F)cc2)CC1 (configuration not stated)	-3	?	-19%	20%	5%	-6%
COCc1c(C(=O)N/N=C/c2ccc(C)o2)nnn1-c1nonc1N	11	0%	-2%	1%	9%	-10%
CCOc1ccc(S(=O)(=O)N(CC)CC)cc1NC(=O)CSCc1c(C)noc1C	-21	?	-15%	1%	?	-19%
CC(C)(C)c1cc(C(=O)NCCN2CCCC2)cc(C(C)(C)C)c1	?	?	-4%	-1%	-19%	-20%
CCC[C@H]1[C@@H](NS(=O)(=O)c2ccccc2C)CC[C@@]23CCCN2C(=O)CCC[C@@H]13	-26	.	.	.	.	.
CN1CCN(C(=O)c2cc3c(c(-c4cccc(-c5cc6ccccc6o5)c4)n2)[C@H](CCO)N(S(=O)C(C)(C)C)C3)CC1 (some centres not stated)	-19	.	.	.	.	.
COc1ccc2ccccc2c1CN1CCN(C(=O)c2ccccc2)CC1	32	?	28µM*	-2%	78%	?
